Records with an inconclusive call do not appear. A number with no mark means an inactive call. Active and inactive are the calls of the source. The call rests on the fitted dose curve; in most records, active means well fitted cell-killing curve with a large enough effect; inconclusive means small, poorly fitted or top-dose-only effect, or effect the other way; inactive means no such curve, though single readings can be large or run the other way.
test: Quantitative High-Throughput drug screen in 47 multiple myeloma cell lines against the NCATS MIPE library collection: ARP1_JJKsccF8 cell viability assay (AID 1918928; further: nearly all actives have a fitted effect of over 40% in size); conditions: ARP1 myeloma cells viability, CellTiter-Glo ATP, 48 h; series mostly up to 45.8 µM; viability: at the top concentration
Method in brief: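 Viability screen: myeloma cells (500/well) incubated 48 h at 37 °C, humidified 5% CO2, with pinned library compounds; CellTiter-Glo added, luminescence read; DMSO wells set 100%, medium-only wells 0%.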
Potency means the concentration at half of the fitted maximal effect.

Question: With `CCc1cc(-c2n[nH]c(C)c2-c2ccc3c(c2)OCCO3)c(O)cc1O` as the compound, how does the Potency read?
Answer: 2.96 µM (active)

Question: With `COc1ccc(CCN(C)CCCOc2ccc(S(=O)(=O)c3[nH]c4ccccc4c3C(C)C)cc2)cc1OC` as the compound, how does the “viability” value read?
Answer: 87.6%

Question: With `Clc1ccc(COC(Cn2ccnc2)c2ccc(Cl)cc2Cl)c(Cl)c1` (configuration not stated) as the compound, how does the Potency read?
Answer: 18.7 µM (active)

Question: With `CCOc1ccccc1N=Nc1c(C)[nH]n(-c2nc(-c3ccccc3)cs2)c1=O` as the compound, how does the “viability” value read?
Answer: 107%

Question: With `CC1(C)[C@H]2CC[C@]3(C)[C@@H](C(=O)C=C4[C@@H]5C[C@@](C)(C(=O)O)CC[C@]5(C)CC[C@]43C)[C@@]2(C)CC[C@@H]1O` as the compound, how does the “viability” value read?
Answer: 85.3%

Question: Which “viability” value does the source give for `COc1cc(Cl)cn2c(-c3cccc(NC4CNC4)n3)cnc12` here?
Answer: 68.3%

Question: Which Potency does the source give for `COc1cc2nc(-c3cc(F)ccc3O)nc(N[C@@H]3CNC[C@@H]3C(C)(C)O)c2cc1OC` here?
Answer: 10.5 µM (active)

Question: For `Nc1ncnc2c1ncn2[C@@H]1O[C@H](CO)[C@@H](O)[C@@H]1O`, which Potency is on record?
Answer: 23.5 µM (active)

Question: For `C=C[C@@H]1CN2CCC1C[C@@H]2C(O)c1ccnc2ccc(OC)cc12` (some centres not stated), which Potency is on record?
Answer: 1.87 µM (active)

Question: With `CN1CCC[C@H]1CCO[C@](C)(c1ccccc1)c1ccc(Cl)cc1` as the compound, how does the “viability” value read?
Answer: 72.6%

Question: For `O=S(=O)(NCCNCC=Cc1ccc(Br)cc1)c1cccc2cnccc12`, which Potency is on record?
Answer: 16.6 µM (active)

Question: With `C=CCc1cccc(C=NNC(=O)CN2CCN(Cc3ccccc3)CC2)c1O` as the compound, how does the Potency read?
Answer: 9.35 µM (active)

Question: For `CN(C)c1nc(Cc2ccc(NC(=O)c3ccc(C(F)(F)F)cc3)cc2)nc(N(C)C)c1CC(=O)O`, which “viability” value is on record?
Answer: 99.4%

Question: With `CN[C@@H]1CN(c2ccc3c(=O)c(C(=O)O)cn(-c4nccs4)c3n2)C[C@@H]1OC` as the compound, how does the Potency read?
Answer: 1.82 µM (active)

Question: With `CC(C)C[C@@H](C(=O)N[C@H](C(=O)OC1CCCC1)c1ccccc1)[C@H](O)C(=O)NO` as the compound, how does the Potency read?
Answer: 14.8 µM (active)

Question: For `COc1c(C)cnc(Cn2cnc3c(Cl)nc(N)nc32)c1C`, which Potency is on record?
Answer: 0.118 µM (active)

Question: With `C[C@H]1COC2=C1C(=O)C(=O)c1c2ccc2c1CCCC2(C)C` as the compound, how does the Potency read?
Answer: 16.6 µM (active)

Question: With `OC[C@H]1O[C@@H](O[C@H]2[C@@H](O)[C@@](O)(CO)O[C@@H]2CO)[C@H](O)[C@@H](O)[C@@H]1O` as the compound, how does the “viability” value read?
Answer: 103%

Question: Which Potency does the source give for `CC(=O)NCCC(=O)N[C@@H](CCC(N)=O)C(=O)N[C@@H](CO)C(=O)N[C@@H](CCC(N)=O)C(=O)N[C@@H](CCC(N)=O)C(=O)N[C@H](C(=O)N[C@@H](Cc1ccccc1)C(=O)N[C@]1(C)CCCCCCC=CCCC[C@@](C)(C(=O)N[C@@H](CCC(N)=O)C(=O)N[C@@H](CC(N)=O)C(N)=O)NC(=O)[C@H](CC(C)C)NC(=O)[C@H](CC(C)C)NC(=O)[C@@H](CCCNC(=N)N)NC(=O)[C@H](Cc2c[nH]c3ccccc23)NC(=O)[C@H](CC(C)C)NC(=O)[C@H](CC(N)=O)NC1=O)[C@H](C)O` here?
Answer: 20.9 µM (active)

Question: For `Cc1ccc(S(=O)(=O)OCC(=O)Nc2ccc(C(=O)O)c(O)c2)cc1`, which “viability” value is on record?
Answer: 84.1%

Question: For `O=C(c1ccc(C=Cc2n[nH]c3ccccc23)cc1)N1CCNCC1`, which Potency is on record?
Answer: 13.2 µM (active)

Question: For `C[C@@H]1[C@H](O)[C@@H](C)C=CC=CC=CC=CC=CC=CC=C[C@H](O[C@@H]2O[C@H](C)[C@H](O)[C@H](N)[C@@H]2O)C[C@@H]2O[C@](O)(C[C@@H](O)C[C@@H](O)[C@H](O)CC[C@@H](O)C[C@@H](O)CC(=O)O[C@H]1C)C[C@H](O)[C@@H]2C(=O)O`, which Potency is on record?
Answer: 7.43 µM (active)

From PubChem BioAssay (NCATS)
